# Measurements: PubChem BioAssay (NCATS)
# Several values for one entry are separate records, joined by “and”; a condition that tells them apart may be missing. Equal values may be shown once. Records with an inconclusive call do not appear. A call without a number means that no potency is given here. More than one record can exist for a structure, and the calls need not agree. Activity calls are given as the source filed them. Unless noted, the call rests on the fitted dose curve; in most records, active means well fitted curve in the direction sought with a large enough effect; inconclusive means small, poorly fitted or top-dose-only effect, or another doubt; inactive means no such curve, though single readings can be large; an effect the other way counts as inactive or inconclusive.
# How the values were obtained:
# [1] = AP1 Signaling Pathway (AID 357; active means well fitted curve in either direction with a large enough effect, not every such curve was filed as active;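 further: ME-180 reporter cells stimulated with EGF at its EC50 level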); conditions: ME-180 AP-1-bla reporter, EGF-induced, beta-lactamase ratio, 5 h
# Outline: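 Modulation of EGF-driven AP-1 transcription was assessed with a beta-lactamase reporter in ME-180 cells. Compound and EC50 EGF were co-incubated 5 hours at 37 °C before 2.5-hour CCF4 loading at room temperature and dual-emission reading.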
# [2] = biological target: Cytochrome P450 1A2 (Homo sapiens) (UniProt P05177); experiment: p450-cyp1a2 (AID 410; calls by dose curve; further: potency means the concentration at half of the fitted maximal effect); conditions: recombinant CYP1A2, luciferin-ME demethylation, luminescence; series mostly up to 57 µM
# Outline: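 20nM CYP1A2, 100uM Luciferin-ME (=Km), 100mM KPO4; cpd 10 min RT; +NADPH regen, 60 min RT; stop/detect 20 min; luminescence. Normalized to furafylline 57 uM = full inhibition.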
# [3] = Stat Signaling Pathway (AID 446; active means well fitted curve in either direction with a large enough effect, not every such curve was filed as active;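 further: ME-180 cervical cancer cells given 40 pM IL-6 alongside compound; SIE-controlled beta-lactamase reporter measured as 460/530 nm FRET emission ratio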); conditions: ME-180 (cervical carcinoma) SIE beta-lactamase reporter, IL-6 stimulated, 5 h
# Outline: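 FRET read-out (405 nm excitation, 460/530 nm emission) of a beta-lactamase reporter under a STAT-inducible element in ME-180 cervical carcinoma cells. Cells with compound receive 40 pM IL-6 for 5 h. Values are normalised to AC90 stimulation and AC90 JAK-inhibitor controls.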
# [4] = biological target: Glucocorticoid receptor (Homo sapiens) (UniProt P04150); experiment: GR-GFP Redistribution (AID 450;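 active means compounds whose dose series gives a full or clear partial fitted curve of increased nuclear translocation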; further: potency means the concentration at half of the fitted maximal effect); conditions: U2OS GR-GFP nuclear translocation, laser cytometry, 2 h
# [5] = biological target: Glucocorticoid receptor (Homo sapiens) (UniProt P04150); experiment: GR-EFC Redistribution (AID 451; calls by dose curve; further: potency means the concentration at half of the fitted maximal effect); conditions: CHO-K1 GR-EFC translocation, beta-gal luminescence, 2 h
# Outline: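 CHO-K1 cells stably expressing nuclear-localized β-gal enzyme acceptor and GR fused C-terminally to the enzyme donor fragment; ligand-driven nuclear translocation restores β-gal by complementation. Compounds titrated up to 46 uM final, 2 h at 37 °C; luminescence read.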
# [6] = biological target: Mitogen-activated protein kinase 10 (Mus musculus) (UniProt Q61831); experiment: JNK3 AlphaScreen Assay (AID 530; active means well fitted curve in either direction with a large enough effect, not every such curve was filed as active;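 further: kinase came from lysate of stimulated human HepG2 cells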; further: potency means the concentration at half of the fitted maximal effect;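 on activity change, negative = inhibition: signal reports phosphorylation of biotinylated GST-cJun 1-79 at Ser73 with 10 µM ATP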); conditions: JNK3 lysate, c-Jun phosphorylation; series mostly up to 57.1 µM
# Outline: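 Biotinylated GST-cJun(1-79) served as substrate for JNK3 in HepG2 lysates stimulated with IL-1beta and TNF-alpha. ATP was 10 uM final, pH 7.6. Ser73 phosphorylation was quantified by AlphaScreen (680 nm excitation).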
# [7] = biological target: Cytochrome P450 2C9 (Homo sapiens) (UniProt P11712); experiment: qHTS Assay for Inhibitors and Substrates of Cytochrome P450 2C9 (AID 883); conditions: recombinant CYP2C9, luciferin-H luminescence, 60 min; series mostly up to 57.1 µM; further: nearly all actives have a fitted effect of over 60% in size; further: potency means the concentration at half of the fitted maximal effect
# Outline: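 CYP2C9 deoxyluciferin hydroxylation, 37C, 60 min with NADPH regeneration; 10nM enzyme, 100uM Luciferin-H (KM). Glo detection reagent stopped reaction; luminescence normalized to sulphaphenazole (57uM) full inhibition.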
# [8] = biological target: Cytochrome P450 3A4 (Homo sapiens) (UniProt P08684); experiment: qHTS Assay for Activators of Cytochrome P450 3A4 (AID 885); conditions: recombinant CYP3A4, Luciferin-PPXE luminescence, 60 min; series mostly up to 57.1 µM; further: nearly all actives have a fitted effect of over 65% in size
# Outline: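 Luminescent readout of luciferin formed from 25 uM Luciferin-PPXE (KM level) by 20 nM CYP3A4 in 200 mM KPO4, with 60 min NADPH-driven reaction at room temperature after 10 min compound exposure. Ketoconazole (57 uM) defined 100% inhibition.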
# [9] = biological target: Cytochrome P450 2C19 (Homo sapiens) (UniProt P33261); experiment: qHTS Assay for Inhibitors and Substrates of Cytochrome P450 2C19 (AID 899); conditions: recombinant CYP2C19, luciferin-H EGE luminescence; series mostly up to 57.1 µM; further: nearly all actives have a fitted effect of over 60% in size; further: potency means the concentration at half of the fitted maximal effect
# Outline: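 In 50mM KPO4, the reaction held 5nM enzyme and KM-level (10uM) Luciferin-H EGE; it ran 60 min at 37C after NADPH regeneration and a 10 min compound preincubation. Luminescence values were scaled to 57uM ketoconazole as complete inhibition.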
# [10] = biological target: DNA dC->dU-editing enzyme APOBEC-3G (Homo sapiens) (UniProt Q9HC16); experiment: qHTS for inhibitors of Vif-A3G interactions: Validation (AID 588379); conditions: Vif-A3G protein interaction assay; series mostly up to 46.1 µM
# Outline: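 Yellow fluorescence (Ex 488, Em 500-530) of Vif-coexpressing HeLa A3G-eYFP cells, scanned by Acumen cytometer, reports blocked A3G degradation. Cells plated at 700/well overnight at 37 deg C before compound addition, then a further overnight compound incubation at 37 deg C.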
# [11] = test system: Zika virus NS2B-NS3 protease; experiment: Primary screen GU AMC qHTS for Zika virus inhibitors (AID 1347154); conditions: Zika NS2B-NS3 unlinked protease, AMC fluorogenic substrate; series mostly up to 54.1 µM; further: nearly all actives have a fitted effect of over 70% in size
# Outline: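 Unlinked Zika NS2B hydrophilic domain/NS3 protease domain noncovalent complex (25 nM final) in 10 mM Tris-HCl pH 8.0, 0.01% Tween 20, with AMC peptide substrate. Fluorescence (ex 340, em 450 nm) change over 15 min, room temperature; percent inhibition fitted to 4-parameter Hill equation.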
# [12] = Primary qHTS for small molecule stabilizers of the endoplasmic reticulum resident proteome: Secreted ER Calcium Modulated Protein (SERCaMP) assay (AID 1508630); conditions: SH-SY5Y GLuc-SERCaMP (Gaussia luciferase released on ER calcium loss) secretion, thapsigargin, luminescence; series mostly up to 38.4 µM
# Outline: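 The SH-SY5Y reporter protocol was run at 3 concentrations up to 38.3 uM (primary) or 11 concentrations (follow-up): 16 h compound, 100 nM thapsigargin for 4 h, then extracellular luciferase luminescence.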
# [13] = NFAT Signaling Pathway (AID 444; active means well fitted curve in either direction with a large enough effect, not every such curve was filed as active;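 further: carbachol stimulus at about its EC50 of 1 µM final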); conditions: Jurkat NFAT-bla M1, carbachol, beta-lactamase ratio, 5 h
# Outline: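 Jurkat cells carrying an NFAT-driven β-lactamase reporter and co-transfected muscarinic M1 receptor were treated with compound plus carbachol (1 uM final, an EC50 level) for 5 h at 37 °C. CCF4 loading followed for 1 h at RT; 460/530 nm ratio gave %activity.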
# [14] = biological target: 3',5'-cyclic-AMP phosphodiesterase 4B (Homo sapiens) (UniProt Q07343); experiment: qHTS Assay for Inhibitors of PDE-IV (AID 607; active means well fitted activation curve with a large enough effect in the main read-out, with a control signal flat, not every such curve was filed as active); conditions: HEK293 ACTOne CNG channel cells, membrane potential fluorescence; series mostly up to 22.9 µM
# Outline: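 Cell-based read-out of cAMP via a modified cyclic nucleotide-gated channel and membrane potential dye (535/590 nm) in HEK293 cells expressing PDE4 endogenously. Compounds tested up to 22.9 uM final; 100 uM RO 20-1724 reference.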
# [15] = biological target: Ubiquitin carboxyl-terminal hydrolase 1 (Homo sapiens) (UniProt O94782); experiment: Inhibitors of USP1/UAF1: Pilot qHTS (AID 504865); conditions: purified USP1/UAF1, Ub-rhodamine cleavage fluorescence; series mostly up to 114 µM;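 further: rhodamine fluorescence freed from ubiquitin-rhodamine substrate followed over time; top concentration of the series differs between compounds; nearly all actives have a fitted effect of over 35% in size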
# Outline: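 USP1/UAF1 complex (1nM) preincubated with compound 15 min at room temperature, then Ub-Rho substrate (150nM final) added. Fluorescence read kinetically at 480/540 nm, 6 reads every 60 seconds. Buffer: 50mM HEPES pH 7.8, 0.5mM EDTA, 0.1 mg/ml BSA, 1mM TCEP, 0.01% Tween-20.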
# Sequence of DNA dC->dU-editing enzyme APOBEC-3G (Homo sapiens) (Q9HC16 whole entry, looked up): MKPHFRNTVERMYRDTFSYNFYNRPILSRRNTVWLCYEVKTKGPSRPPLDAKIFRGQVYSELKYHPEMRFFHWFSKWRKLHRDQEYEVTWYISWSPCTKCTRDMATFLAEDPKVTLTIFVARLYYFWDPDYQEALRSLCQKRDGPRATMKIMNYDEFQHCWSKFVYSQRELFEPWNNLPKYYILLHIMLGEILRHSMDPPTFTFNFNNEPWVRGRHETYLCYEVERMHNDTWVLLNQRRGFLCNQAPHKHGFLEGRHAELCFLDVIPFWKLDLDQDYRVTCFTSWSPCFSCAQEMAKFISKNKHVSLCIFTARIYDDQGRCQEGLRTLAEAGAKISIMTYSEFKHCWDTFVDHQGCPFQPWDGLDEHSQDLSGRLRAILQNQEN
# Sequence of Cytochrome P450 1A2 (Homo sapiens) (P05177 whole entry, looked up): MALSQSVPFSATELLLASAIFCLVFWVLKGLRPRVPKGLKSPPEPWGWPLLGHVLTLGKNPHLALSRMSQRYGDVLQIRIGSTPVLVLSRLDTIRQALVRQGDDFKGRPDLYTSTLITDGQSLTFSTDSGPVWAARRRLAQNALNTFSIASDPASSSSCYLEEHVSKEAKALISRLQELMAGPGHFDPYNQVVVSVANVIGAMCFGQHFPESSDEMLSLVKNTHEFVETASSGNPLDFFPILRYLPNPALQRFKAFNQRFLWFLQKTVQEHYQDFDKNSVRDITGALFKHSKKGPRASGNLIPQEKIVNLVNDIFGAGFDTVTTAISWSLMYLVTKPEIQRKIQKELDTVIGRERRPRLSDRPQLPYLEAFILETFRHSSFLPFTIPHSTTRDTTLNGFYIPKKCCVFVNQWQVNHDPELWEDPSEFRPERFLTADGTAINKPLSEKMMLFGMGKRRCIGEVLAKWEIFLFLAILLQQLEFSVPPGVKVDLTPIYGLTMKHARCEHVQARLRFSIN
# Sequence of Glucocorticoid receptor (Homo sapiens) (P04150 whole entry, looked up, the tested form may be a part): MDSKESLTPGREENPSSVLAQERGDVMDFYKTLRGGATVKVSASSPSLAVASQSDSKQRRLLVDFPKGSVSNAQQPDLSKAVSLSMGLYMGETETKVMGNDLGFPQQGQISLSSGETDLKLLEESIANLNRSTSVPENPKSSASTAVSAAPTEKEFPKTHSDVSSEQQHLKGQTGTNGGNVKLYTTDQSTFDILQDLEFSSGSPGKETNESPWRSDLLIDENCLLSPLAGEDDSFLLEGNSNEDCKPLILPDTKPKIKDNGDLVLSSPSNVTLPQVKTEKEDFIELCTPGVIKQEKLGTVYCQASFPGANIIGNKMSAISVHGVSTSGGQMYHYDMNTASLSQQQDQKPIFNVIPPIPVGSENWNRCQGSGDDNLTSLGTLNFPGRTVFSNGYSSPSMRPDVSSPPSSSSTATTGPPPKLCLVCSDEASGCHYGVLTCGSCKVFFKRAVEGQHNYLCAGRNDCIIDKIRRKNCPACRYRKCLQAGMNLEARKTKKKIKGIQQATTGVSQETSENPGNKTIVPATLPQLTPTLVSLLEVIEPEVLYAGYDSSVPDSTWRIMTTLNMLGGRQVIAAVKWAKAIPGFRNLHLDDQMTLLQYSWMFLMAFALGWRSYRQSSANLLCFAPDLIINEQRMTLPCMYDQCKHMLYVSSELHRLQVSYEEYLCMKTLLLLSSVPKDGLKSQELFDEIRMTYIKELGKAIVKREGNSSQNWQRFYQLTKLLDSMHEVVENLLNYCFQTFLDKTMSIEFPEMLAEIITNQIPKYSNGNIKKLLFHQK
# Sequence of Cytochrome P450 3A4 (Homo sapiens) (P08684 whole entry, looked up): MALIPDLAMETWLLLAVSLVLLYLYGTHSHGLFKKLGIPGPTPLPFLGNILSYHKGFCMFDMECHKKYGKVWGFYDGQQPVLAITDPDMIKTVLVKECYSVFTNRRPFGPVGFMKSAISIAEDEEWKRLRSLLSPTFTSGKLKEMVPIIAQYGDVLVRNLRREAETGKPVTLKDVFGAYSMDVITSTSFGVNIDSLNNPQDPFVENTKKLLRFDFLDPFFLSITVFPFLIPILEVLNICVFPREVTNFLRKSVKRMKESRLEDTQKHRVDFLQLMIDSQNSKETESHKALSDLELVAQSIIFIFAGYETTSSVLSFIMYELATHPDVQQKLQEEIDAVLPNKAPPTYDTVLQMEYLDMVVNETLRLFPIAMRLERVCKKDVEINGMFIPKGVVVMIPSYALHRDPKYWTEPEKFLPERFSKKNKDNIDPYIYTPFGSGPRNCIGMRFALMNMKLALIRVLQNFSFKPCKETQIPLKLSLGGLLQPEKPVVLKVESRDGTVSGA
# Sequence of Cytochrome P450 2C19 (Homo sapiens) (P33261 whole entry, looked up): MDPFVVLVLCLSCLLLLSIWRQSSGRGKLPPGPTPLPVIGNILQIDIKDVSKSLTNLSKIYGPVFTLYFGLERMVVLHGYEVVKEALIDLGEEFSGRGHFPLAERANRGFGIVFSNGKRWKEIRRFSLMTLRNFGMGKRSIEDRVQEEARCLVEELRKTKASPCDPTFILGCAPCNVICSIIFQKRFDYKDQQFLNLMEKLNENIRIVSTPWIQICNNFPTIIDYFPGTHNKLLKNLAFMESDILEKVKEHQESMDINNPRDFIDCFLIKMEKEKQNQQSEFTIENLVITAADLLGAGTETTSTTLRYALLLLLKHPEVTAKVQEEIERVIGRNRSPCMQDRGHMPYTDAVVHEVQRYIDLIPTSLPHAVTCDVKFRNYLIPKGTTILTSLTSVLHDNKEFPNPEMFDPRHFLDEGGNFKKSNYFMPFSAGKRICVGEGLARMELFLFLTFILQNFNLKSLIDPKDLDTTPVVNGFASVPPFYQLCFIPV
# Sequence of Cytochrome P450 2C9 (Homo sapiens) (P11712 whole entry, looked up): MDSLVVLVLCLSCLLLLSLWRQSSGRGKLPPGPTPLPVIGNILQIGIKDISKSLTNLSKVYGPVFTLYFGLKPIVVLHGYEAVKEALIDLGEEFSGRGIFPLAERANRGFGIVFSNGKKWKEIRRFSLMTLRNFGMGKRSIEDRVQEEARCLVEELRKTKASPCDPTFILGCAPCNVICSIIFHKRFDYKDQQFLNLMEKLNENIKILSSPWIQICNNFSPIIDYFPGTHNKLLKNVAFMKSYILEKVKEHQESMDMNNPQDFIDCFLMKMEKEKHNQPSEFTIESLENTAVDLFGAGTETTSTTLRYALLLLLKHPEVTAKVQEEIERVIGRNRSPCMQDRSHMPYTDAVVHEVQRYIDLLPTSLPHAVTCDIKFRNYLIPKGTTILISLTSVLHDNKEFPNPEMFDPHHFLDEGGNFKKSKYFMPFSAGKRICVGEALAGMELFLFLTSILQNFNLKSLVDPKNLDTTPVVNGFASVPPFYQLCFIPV
# Sequence of Ubiquitin carboxyl-terminal hydrolase 1 (Homo sapiens) (O94782 whole entry, looked up): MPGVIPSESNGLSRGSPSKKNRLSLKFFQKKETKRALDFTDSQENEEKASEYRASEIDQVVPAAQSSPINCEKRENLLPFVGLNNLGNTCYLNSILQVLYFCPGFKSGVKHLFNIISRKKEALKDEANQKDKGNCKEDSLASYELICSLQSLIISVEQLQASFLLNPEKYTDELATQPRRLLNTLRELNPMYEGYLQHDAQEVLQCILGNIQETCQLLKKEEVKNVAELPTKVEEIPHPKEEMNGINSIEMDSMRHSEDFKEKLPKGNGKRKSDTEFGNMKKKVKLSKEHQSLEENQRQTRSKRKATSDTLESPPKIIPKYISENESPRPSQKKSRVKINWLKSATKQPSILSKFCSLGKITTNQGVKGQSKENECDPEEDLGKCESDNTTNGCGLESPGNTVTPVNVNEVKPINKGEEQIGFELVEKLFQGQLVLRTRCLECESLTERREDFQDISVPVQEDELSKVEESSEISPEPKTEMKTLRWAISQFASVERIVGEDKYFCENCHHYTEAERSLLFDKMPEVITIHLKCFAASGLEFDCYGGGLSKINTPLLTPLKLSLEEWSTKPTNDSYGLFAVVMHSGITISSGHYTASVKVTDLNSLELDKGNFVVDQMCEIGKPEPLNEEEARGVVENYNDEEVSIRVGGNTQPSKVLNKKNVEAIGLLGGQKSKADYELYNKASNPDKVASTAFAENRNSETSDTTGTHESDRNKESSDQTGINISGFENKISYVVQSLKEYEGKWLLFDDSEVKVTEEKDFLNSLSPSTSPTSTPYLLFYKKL
# Sequence of 3',5'-cyclic-AMP phosphodiesterase 4B (Homo sapiens) (Q07343 whole entry, looked up): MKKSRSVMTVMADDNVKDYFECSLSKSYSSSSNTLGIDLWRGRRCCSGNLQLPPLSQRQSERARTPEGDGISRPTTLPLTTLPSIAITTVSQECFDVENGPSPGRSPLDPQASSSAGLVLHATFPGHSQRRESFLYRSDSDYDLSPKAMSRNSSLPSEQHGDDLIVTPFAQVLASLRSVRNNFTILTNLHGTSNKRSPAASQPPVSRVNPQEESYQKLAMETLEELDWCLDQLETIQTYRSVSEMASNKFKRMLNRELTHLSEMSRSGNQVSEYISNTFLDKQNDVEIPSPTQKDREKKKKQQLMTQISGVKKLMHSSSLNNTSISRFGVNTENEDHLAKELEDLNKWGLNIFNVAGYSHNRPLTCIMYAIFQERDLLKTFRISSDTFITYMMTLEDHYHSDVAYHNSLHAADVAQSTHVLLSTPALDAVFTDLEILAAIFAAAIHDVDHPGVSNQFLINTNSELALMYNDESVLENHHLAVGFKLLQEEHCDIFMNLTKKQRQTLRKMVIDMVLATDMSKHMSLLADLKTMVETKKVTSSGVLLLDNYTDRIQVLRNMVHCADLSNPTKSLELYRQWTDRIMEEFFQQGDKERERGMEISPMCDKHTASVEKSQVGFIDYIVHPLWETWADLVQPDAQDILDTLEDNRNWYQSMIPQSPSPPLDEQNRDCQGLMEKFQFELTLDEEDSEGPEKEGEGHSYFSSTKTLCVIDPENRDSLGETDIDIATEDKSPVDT
compound,measurement,setting,value
CO[C@@]12C[C@@H](COC(=O)c3cncc(Br)c3)CN(C)[C@H]1Cc1cn(C)c3cccc2c13,"activity change, negative = inhibition",[1]; at 17.2 µM (top of the series),-12% (inactive)
same,Potency,[2],5.01 µM (active) and 15.8 µM (active) and 39.8 µM (active)
same,"activity, negative = inhibition",[3]; at 17.2 µM (top of the series),-10.5% (inactive)
same,Potency,[4],> 20.6 µM (inactive) and > 46 µM (inactive)
same,Potency,[5],> 20.6 µM (inactive) and > 46 µM (inactive)
same,Potency,[6],inactive and 3.16 µM (active)
same,Potency,[7],inactive
same,Potency,[8],inactive
same,Potency,[9],6.31 µM (active)
same,Potency,[10],inactive
same,Potency,[11],inactive
same,Potency,[12],inactive
c1ccc(-c2n[nH]c3c2oc2ccccc23)cc1,Potency,[11],inactive
same,Potency,[12],inactive
N#CC(=C(/N)Sc1ccccc1N)/C(C#N)=C(\N)Sc1ccccc1N,Potency,[11],inactive
same,Potency,[12],inactive
N[C@H](Cc1ccccc1)C(=O)O,Potency,[11],inactive
same,Potency,[12],inactive
COc1cc([C@@H]2c3cc4c(cc3C(O[C@@H]3O[C@@H]5CO[C@@H](c6cccs6)OC5[C@H](O)[C@H]3O)C3COC(=O)[C@@H]32)OCO4)cc(OC)c1O (stereo not given in full),Potency,[11],inactive
same,Potency,[12],inactive
C[C@@H](C[C@H](N)C(=O)O)C(=O)O,"activity change, negative = inhibition",[1]; at 7.69 µM (top of the series),-5.85% (inactive)
same,"activity change, negative = inhibition",[2],-18.7% [at 11.4 µM] (inactive)
same,"activity change, negative = inhibition",[13]; at 7.69 µM (top of the series),21.8% (inactive)
same,"activity, negative = inhibition",[3]; at 7.69 µM (top of the series),15.7% (inactive)
same,Potency,[4],> 46 µM (inactive)
same,"activity change, negative = inhibition",[6],-4.43% [at 11.4 µM] (inactive)
same,Potency,[14],inactive
same,"activity, negative = inhibition",[9],46.1% [at 11.4 µM] (inactive)
same,Potency,[11],inactive
same,Potency,[12],inactive
CC/C=C\C/C=C\C/C=C\C/C=C\C/C=C\CCCCCC(=O)O,"activity change, negative = inhibition",[11],-1.57% [at 6.83 µM] (inactive)
same,"activity change, negative = inhibition",[12],-17.3% [at 3.88 µM] (inactive)
COC(=O)C1=C(C)NC(C)=C([N+](=O)[O-])[C@@H]1c1ccccc1C(F)(F)F,Potency,[2],39.8 µM (active)
same,Potency,[5],> 46 µM (inactive)
same,Potency,[7],0.158 µM (active)
same,Potency,[8],inactive
same,Potency,[9],0.126 µM (active)
same,Potency,[10],inactive
same,Potency,[11],inactive
same,Potency,[12],inactive
CCCCC[C@H](O)CC(=O)CCc1ccc(O)c(OC)c1,Potency,[11],inactive
same,Potency,[12],inactive
CCCCCC#CCC#CCC#CCC#CCCCC(=O)O,"activity change, negative = inhibition",[1]; at 17.2 µM (top of the series),-11.4% (inactive)
same,"activity change, negative = inhibition",[13]; at 17.2 µM (top of the series),-2.11% (inactive)
same,Potency,[11],inactive
same,Potency,[12],inactive
C[C@H]1C=C2C=C[C@H](C)[C@H](CC[C@@H]3C[C@@H](O)CC(=O)O3)[C@H]2[C@@H](OC(=O)[C@@H](C)CCO)C1,Potency,[2],31.6 µM (active)
same,Potency,[5],> 46 µM (inactive)
same,Potency,[6],inactive
same,Potency,[8],inactive
same,Potency,[10],inactive
same,Potency,[11],inactive
same,Potency,[12],inactive
O=C1CCc2c(ccc3ccccc23)O1,Potency,[4],> 46 µM (inactive)
same,Potency,[5],> 46 µM (inactive)
same,Potency,[6],inactive
same,Potency,[15],inactive
same,Potency,[10],inactive
same,Potency,[11],inactive
same,Potency,[12],inactive
